# Source: ChEMBL document CHEMBL1961873, “Compounds: GSK PKIS; Assays: Nanosyn kinase panel” (2012)
# Assays:
# [1] = target: Tyrosine-protein kinase CSK (Homo sapiens) (UniProt P41240); conditions: at 1 µM;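 further: each value is an averaged inhibition reading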
# [2] = target: T1, Discoidin domain-containing receptor 2 (Homo sapiens) (UniProt Q16832); conditions: at 0.1 µM
# T1 sequence (whole entry): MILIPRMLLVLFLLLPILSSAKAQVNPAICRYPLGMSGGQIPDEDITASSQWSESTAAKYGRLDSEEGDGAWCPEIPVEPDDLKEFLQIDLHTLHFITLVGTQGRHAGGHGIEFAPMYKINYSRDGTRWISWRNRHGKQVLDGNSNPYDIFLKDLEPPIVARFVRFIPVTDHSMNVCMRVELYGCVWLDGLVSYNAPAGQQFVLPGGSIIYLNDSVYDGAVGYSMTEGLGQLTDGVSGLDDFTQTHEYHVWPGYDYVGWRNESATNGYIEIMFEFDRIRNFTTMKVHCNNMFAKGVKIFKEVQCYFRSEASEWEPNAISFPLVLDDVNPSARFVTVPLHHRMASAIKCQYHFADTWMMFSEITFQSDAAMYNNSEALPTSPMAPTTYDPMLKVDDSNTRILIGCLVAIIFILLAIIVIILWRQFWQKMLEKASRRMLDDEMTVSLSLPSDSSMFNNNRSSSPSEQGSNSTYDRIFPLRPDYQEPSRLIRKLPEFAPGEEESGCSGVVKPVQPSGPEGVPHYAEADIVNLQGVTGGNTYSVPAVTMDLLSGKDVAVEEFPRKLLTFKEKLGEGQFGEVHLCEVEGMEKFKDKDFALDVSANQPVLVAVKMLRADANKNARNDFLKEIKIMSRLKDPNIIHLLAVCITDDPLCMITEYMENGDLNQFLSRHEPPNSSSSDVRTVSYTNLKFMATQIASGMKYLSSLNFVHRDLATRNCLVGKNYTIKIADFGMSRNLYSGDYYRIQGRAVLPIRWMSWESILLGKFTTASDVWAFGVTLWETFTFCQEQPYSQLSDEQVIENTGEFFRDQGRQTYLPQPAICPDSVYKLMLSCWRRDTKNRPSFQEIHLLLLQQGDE
# [3] = target: T1, Discoidin domain-containing receptor 2 (Homo sapiens); conditions: at 1 µM
# [4] = target: Epidermal growth factor receptor (Homo sapiens) (UniProt P00533); conditions: at 1 µM
# Epidermal growth factor receptor (Homo sapiens), sequence (P00533 whole entry): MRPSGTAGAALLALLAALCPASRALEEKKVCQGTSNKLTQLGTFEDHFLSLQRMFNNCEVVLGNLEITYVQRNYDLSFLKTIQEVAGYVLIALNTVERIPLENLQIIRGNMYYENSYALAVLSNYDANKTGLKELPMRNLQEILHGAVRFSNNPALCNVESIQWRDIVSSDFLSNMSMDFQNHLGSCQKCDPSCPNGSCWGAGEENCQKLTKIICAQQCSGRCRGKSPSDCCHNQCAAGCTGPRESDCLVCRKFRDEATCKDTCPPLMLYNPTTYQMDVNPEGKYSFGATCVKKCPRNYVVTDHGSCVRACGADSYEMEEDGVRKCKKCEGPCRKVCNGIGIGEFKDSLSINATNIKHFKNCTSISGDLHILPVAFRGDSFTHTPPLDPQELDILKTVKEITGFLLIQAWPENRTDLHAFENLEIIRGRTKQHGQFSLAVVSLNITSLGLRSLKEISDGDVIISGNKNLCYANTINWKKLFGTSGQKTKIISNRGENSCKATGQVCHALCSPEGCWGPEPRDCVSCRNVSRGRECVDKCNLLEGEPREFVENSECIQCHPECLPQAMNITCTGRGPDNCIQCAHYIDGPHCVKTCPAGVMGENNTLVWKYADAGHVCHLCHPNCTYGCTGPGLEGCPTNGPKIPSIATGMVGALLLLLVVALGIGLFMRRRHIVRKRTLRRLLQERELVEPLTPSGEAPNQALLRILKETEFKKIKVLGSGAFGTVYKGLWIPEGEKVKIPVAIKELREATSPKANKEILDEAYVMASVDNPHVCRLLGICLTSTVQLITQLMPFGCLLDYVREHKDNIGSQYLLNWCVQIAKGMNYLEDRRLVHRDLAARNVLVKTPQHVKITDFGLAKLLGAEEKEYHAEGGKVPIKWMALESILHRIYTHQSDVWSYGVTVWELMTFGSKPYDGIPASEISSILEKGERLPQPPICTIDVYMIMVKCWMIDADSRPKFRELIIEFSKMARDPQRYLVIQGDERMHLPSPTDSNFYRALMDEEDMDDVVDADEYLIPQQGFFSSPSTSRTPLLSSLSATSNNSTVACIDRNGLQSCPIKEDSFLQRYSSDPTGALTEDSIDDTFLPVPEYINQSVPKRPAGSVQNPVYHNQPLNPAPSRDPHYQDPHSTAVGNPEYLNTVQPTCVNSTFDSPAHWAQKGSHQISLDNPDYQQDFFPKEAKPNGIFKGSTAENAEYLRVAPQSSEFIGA
# [5] = test system: Epidermal growth factor receptor (Homo sapiens), P00533 [L858R]; conditions: at 0.1 µM
# Epidermal growth factor receptor (Homo sapiens), P00533 [L858R], sequence (P00533 whole entry L858R): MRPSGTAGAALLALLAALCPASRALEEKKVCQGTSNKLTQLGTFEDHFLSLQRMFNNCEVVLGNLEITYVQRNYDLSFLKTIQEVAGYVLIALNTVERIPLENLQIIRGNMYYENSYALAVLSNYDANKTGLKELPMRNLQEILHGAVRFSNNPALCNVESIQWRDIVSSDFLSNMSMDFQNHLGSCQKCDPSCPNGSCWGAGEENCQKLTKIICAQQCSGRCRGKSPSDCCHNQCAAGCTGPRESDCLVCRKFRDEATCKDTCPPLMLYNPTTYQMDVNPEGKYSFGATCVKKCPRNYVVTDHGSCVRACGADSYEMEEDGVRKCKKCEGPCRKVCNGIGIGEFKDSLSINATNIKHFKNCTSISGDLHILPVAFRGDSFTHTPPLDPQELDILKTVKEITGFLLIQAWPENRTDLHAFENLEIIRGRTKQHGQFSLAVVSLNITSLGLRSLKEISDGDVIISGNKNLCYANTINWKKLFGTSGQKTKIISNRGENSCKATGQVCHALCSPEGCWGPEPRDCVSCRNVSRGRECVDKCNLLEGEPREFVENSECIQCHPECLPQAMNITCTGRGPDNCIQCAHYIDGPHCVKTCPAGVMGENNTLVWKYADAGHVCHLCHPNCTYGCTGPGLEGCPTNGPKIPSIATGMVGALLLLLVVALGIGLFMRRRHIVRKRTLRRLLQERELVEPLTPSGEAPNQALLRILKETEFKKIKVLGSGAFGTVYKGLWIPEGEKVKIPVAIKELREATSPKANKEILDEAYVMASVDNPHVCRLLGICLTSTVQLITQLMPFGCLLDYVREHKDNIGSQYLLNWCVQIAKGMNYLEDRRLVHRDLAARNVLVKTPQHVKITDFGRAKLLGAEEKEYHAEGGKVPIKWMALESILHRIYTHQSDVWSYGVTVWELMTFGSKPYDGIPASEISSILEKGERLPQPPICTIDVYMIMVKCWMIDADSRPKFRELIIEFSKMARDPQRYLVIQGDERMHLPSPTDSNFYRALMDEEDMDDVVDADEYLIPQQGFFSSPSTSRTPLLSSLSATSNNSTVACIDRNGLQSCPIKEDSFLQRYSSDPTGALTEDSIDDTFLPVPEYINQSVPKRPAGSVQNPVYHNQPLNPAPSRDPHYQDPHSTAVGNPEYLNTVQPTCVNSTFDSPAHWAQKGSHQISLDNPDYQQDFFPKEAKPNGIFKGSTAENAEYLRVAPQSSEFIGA
# [6] = test system: Epidermal growth factor receptor (Homo sapiens), P00533 [L858R]; conditions: at 1 µM
# [7] = test system: Epidermal growth factor receptor (Homo sapiens), P00533 [L861Q]; conditions: at 0.1 µM
# [8] = test system: Epidermal growth factor receptor (Homo sapiens), P00533 [L861Q]; conditions: at 1 µM
# [9] = test system: Epidermal growth factor receptor (Homo sapiens), P00533 [T790M]; conditions: at 0.1 µM
# [10] = test system: Epidermal growth factor receptor (Homo sapiens), P00533 [T790M]; conditions: at 1 µM
# [11] = test system: Epidermal growth factor receptor (Homo sapiens), P00533 [L858R,T790M]; conditions: at 0.1 µM
# Epidermal growth factor receptor (Homo sapiens), P00533 [L858R,T790M], sequence (P00533 whole entry T790M/L858R, looked up): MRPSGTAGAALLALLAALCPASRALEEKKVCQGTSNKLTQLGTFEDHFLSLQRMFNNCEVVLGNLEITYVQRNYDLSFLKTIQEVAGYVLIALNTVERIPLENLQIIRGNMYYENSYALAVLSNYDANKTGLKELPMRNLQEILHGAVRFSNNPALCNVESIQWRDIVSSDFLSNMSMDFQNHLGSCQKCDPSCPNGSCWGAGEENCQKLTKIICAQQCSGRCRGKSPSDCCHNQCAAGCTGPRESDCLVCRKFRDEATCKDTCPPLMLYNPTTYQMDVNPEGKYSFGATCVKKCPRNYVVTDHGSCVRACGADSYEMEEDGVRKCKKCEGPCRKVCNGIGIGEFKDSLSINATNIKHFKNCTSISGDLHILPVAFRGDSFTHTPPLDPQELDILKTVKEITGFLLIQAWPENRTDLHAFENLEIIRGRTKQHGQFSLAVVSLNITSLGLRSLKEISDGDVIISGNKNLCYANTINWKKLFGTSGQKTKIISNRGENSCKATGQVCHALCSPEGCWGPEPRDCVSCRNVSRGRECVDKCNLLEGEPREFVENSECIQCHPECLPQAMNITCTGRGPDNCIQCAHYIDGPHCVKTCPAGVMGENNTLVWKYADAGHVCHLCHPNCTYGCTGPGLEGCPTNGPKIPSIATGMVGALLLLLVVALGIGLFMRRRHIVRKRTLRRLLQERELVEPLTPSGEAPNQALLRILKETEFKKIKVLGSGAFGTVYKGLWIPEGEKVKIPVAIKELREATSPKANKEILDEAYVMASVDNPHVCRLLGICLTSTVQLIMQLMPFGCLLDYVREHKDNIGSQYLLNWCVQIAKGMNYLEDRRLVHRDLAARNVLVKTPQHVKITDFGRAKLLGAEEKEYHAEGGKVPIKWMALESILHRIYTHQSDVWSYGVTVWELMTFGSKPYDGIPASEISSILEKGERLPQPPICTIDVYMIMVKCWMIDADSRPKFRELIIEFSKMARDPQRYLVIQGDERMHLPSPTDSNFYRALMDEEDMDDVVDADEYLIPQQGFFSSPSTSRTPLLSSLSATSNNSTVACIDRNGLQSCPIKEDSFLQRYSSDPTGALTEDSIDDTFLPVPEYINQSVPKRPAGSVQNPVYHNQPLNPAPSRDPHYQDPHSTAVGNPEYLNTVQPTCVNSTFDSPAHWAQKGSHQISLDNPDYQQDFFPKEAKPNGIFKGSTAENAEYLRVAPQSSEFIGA
# [12] = test system: Epidermal growth factor receptor (Homo sapiens), P00533 [L858R,T790M]; conditions: at 1 µM
# [13] = target: Ephrin type-A receptor 2 (Homo sapiens) (UniProt P29317); conditions: at 0.1 µM
# [14] = target: Ephrin type-A receptor 2 (Homo sapiens) (UniProt P29317); conditions: at 1 µM
# [15] = target: T2, Ephrin type-A receptor 3 (Homo sapiens) (UniProt P29320); conditions: at 0.1 µM
# T2 sequence (whole entry): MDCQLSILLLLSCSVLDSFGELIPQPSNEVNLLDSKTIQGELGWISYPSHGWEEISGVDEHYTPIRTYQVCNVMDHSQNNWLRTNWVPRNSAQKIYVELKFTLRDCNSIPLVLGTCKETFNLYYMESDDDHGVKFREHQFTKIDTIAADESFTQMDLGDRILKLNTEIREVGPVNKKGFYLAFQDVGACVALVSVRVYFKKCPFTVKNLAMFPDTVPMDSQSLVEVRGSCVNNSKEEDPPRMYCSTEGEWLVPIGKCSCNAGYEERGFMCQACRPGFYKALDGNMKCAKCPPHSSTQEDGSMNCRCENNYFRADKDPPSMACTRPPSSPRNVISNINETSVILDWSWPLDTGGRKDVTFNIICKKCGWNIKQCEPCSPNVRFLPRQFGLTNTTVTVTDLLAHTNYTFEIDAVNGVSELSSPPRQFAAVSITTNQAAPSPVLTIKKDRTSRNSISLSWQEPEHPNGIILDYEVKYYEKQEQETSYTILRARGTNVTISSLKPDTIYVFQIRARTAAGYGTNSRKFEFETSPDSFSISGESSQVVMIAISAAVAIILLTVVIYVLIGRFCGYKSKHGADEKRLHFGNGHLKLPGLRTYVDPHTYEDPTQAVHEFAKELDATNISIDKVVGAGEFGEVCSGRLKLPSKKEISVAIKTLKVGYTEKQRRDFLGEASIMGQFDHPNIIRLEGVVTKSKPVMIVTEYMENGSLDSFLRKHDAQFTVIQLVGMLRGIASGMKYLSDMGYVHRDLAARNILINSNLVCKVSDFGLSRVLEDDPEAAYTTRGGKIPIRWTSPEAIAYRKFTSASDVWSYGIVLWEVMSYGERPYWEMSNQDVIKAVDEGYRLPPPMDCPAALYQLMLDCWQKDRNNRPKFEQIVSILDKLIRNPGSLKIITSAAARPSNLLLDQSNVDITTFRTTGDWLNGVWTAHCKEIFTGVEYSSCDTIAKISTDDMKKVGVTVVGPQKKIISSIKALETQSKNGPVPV
# [16] = target: T2, Ephrin type-A receptor 3 (Homo sapiens); conditions: at 1 µM
# [17] = target: Ephrin type-A receptor 4 (Homo sapiens) (UniProt P54764); conditions: at 0.1 µM
# Ephrin type-A receptor 4 (Homo sapiens), sequence (P54764 whole entry): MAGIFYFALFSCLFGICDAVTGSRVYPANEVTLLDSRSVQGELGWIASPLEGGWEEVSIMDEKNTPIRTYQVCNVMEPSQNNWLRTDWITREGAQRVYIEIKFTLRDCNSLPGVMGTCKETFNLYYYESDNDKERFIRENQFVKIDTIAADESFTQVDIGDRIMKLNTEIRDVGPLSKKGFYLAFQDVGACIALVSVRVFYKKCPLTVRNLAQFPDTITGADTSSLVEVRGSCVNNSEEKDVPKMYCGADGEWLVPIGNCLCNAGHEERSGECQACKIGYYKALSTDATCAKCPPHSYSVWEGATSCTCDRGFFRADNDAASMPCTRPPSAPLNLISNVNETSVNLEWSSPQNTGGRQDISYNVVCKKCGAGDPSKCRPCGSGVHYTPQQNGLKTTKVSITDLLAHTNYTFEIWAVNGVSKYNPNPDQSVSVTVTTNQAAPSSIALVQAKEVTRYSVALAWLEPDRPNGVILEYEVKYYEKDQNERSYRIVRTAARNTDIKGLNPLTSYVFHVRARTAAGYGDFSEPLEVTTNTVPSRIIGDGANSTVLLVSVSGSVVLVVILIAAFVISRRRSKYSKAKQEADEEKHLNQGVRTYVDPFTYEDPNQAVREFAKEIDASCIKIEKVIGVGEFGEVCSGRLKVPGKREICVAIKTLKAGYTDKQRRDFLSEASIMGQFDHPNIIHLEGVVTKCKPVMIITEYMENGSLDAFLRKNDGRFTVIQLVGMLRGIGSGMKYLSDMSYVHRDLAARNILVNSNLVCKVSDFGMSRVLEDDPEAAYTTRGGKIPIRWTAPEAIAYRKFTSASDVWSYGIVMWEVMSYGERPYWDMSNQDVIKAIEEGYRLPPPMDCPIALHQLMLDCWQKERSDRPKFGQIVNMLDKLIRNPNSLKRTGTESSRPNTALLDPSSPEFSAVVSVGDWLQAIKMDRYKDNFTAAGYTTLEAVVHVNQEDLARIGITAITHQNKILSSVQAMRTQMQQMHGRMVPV
# [18] = target: Ephrin type-A receptor 4 (Homo sapiens) (UniProt P54764); conditions: at 1 µM
# [19] = target: T3, Ephrin type-B receptor 2 (Homo sapiens) (UniProt P29323); conditions: at 0.1 µM;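 further: reported as mean inhibition of EPHB2, from the GSK PKIS dataset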
# T3 sequence (whole entry): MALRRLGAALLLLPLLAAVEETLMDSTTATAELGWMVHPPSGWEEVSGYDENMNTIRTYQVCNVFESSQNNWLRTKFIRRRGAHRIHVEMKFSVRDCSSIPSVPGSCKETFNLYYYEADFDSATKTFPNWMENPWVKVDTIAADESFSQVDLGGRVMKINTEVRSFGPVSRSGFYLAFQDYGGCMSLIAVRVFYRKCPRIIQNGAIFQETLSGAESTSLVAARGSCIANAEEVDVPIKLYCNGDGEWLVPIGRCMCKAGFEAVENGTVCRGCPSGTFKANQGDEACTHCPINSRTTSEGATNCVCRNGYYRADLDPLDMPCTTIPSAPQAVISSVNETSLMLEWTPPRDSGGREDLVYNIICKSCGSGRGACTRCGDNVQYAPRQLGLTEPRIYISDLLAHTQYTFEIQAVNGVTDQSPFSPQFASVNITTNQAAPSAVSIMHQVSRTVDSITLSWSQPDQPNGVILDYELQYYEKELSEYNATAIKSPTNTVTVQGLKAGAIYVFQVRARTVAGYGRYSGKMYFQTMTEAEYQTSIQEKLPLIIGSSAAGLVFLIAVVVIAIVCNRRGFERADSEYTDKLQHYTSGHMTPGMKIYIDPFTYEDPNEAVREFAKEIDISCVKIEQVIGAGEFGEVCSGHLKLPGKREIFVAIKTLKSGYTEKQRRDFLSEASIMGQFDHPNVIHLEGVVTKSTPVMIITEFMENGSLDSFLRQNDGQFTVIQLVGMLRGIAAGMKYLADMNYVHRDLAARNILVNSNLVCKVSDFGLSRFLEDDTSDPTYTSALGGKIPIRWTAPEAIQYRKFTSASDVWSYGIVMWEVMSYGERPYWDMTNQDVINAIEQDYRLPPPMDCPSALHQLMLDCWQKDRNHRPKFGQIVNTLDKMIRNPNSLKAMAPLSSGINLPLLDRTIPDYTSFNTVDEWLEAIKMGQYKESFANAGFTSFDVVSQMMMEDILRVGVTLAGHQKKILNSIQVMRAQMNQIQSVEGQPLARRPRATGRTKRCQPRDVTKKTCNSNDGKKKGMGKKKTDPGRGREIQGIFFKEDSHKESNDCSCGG
# [20] = target: Epidermal growth factor receptor (Homo sapiens) (UniProt P00533); conditions: at 0.1 µM
# Tyrosine-protein kinase CSK (Homo sapiens), sequence (P41240 2-450 limits assumed): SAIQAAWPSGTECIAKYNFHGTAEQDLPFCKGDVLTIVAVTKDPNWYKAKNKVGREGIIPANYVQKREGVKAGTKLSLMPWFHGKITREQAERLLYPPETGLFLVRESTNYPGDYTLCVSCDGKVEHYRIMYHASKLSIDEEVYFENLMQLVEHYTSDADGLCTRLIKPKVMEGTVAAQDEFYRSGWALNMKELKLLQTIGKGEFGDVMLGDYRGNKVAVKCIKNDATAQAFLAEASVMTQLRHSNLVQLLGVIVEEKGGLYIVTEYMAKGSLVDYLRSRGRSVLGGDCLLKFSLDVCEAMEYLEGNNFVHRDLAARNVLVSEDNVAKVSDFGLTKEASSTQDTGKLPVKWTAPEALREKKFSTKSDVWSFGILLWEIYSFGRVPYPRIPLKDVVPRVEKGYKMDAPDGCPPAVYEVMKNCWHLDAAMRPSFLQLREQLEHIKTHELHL
SMILES,inhibition [1],inhibition [2],inhibition [3],inhibition [4],inhibition [5],inhibition [6],inhibition [7],inhibition [8],inhibition [9],inhibition [10],inhibition [11],inhibition [12],inhibition [13],inhibition [14],inhibition [15],inhibition [16],inhibition [17],inhibition [18],inhibition [19],inhibition [20]
COc1cc2ncn(-c3cc(OCc4ccccc4C(F)(F)F)c(C(N)=O)s3)c2cc1OC,9.28%,7.36%,7.43%,3.5%,2.54%,13.5%,3.75%,4.35%,2%,1.9%,3.32%,4.7%,-0.41%,3.23%,-0.35%,7.13%,11.3%,23.3%,14.9%,–
COc1cc2ncn(-c3cc(O[C@@H](C)c4ccccc4Cl)c(C(N)=O)s3)c2cc1OC,5.68%,1.33%,1.58%,7.32%,5.96%,26.9%,3.26%,7.73%,1.35%,2.06%,1.8%,5.2%,1.55%,1.17%,1.7%,6.21%,6.22%,14.2%,7.76%,0.08%
CC(=O)Nc1cccc(C#Cc2cncnc2Nc2ccc(OCc3cccc(F)c3)c(Cl)c2)n1,3.91%,2.33%,1.71%,77.7%,24.8%,72.5%,29.1%,55.6%,0.03%,9.1%,-2.43%,3.75%,2.75%,1.53%,0.44%,0.58%,1.13%,5.16%,-1.46%,69.5%
Cc1nn(C)c2cc(N(C)c3ccnc(Nc4cccc(S(N)(=O)=O)c4)n3)ccc12,22.4%,-2.88%,–,13.9%,1.02%,16%,2.56%,9.38%,1.34%,7.49%,1.34%,12.7%,1.28%,18.6%,6.82%,16.5%,12.2%,43.7%,7.61%,5.33%
CCn1c(-c2nonc2N)nc2cncc(C(=O)N3CC[C@H](N)C3)c21,5.06%,1.43%,1.61%,2.64%,3.22%,5.35%,3.58%,4.5%,2.65%,3.15%,1.56%,1.95%,-0.29%,-0.49%,4.99%,5.74%,9.5%,10%,5.01%,0.8%
COc1ccc(-c2coc3ncnc(N)c23)cc1,0.88%,2.79%,2.69%,2.37%,1.46%,1.48%,1.51%,-0.75%,1.2%,-0.41%,3.68%,1.07%,1.21%,1.62%,2.58%,3.4%,7.51%,3.15%,4.53%,-0.38%
Nc1ncnc2occ(-c3ccc(NC(=O)Nc4cc(C(F)(F)F)cc(C(F)(F)F)c4)cc3)c12,20.6%,67.7%,84.4%,0.39%,1.34%,-2.77%,2.29%,-2.09%,1.48%,-2.28%,-1.98%,0.18%,7.28%,42%,6.5%,14.6%,8.44%,44.5%,22%,0.56%
COc1cc2ncn(-c3cc(O[C@H](C)c4ccccc4Cl)c(C(N)=O)s3)c2cc1OC,10.1%,8.95%,12%,3.34%,3.8%,14.9%,2.61%,5.37%,1.29%,6.04%,3.14%,6.52%,5.44%,6.5%,3.58%,14.3%,18.9%,26.8%,16.6%,3.12%
O=C1NC(=O)C(N2CCc3ccccc32)=C1c1ccc(Cl)cc1,0.75%,3.2%,8.8%,3.22%,-1.38%,5.23%,4.7%,2.74%,2.82%,-0.47%,1.35%,2.67%,1.33%,1.75%,3.76%,3.61%,8.28%,3.43%,5.72%,-0.66%
COC(=O)Nc1nc2cc(Oc3cccc(NC(=O)Nc4cc(C(F)(F)F)ccc4F)c3)ccc2[nH]1,2.36%,13.2%,68.6%,1.45%,-1.54%,1.41%,-1.86%,-4.32%,-1.19%,-1.93%,-3.25%,3.44%,-2.35%,3.83%,0.48%,2.56%,1.63%,14.2%,-0.54%,0.87%
CCn1c(-c2nonc2N)nc2cnc(Oc3cccc(NC(=O)c4ccc(OCCN5CCOCC5)cc4)c3)cc21,2.94%,1.27%,-0.68%,3%,1.72%,2.23%,2.62%,2.57%,0.97%,2.18%,-0.63%,3.24%,-2.53%,-2.47%,3.26%,4.85%,7.53%,7.73%,5.7%,1.37%
CCCN1CCC(Oc2cc(Nc3nc(Nc4cccc(F)c4C(N)=O)c4cc[nH]c4n3)c(OC)cc2Cl)CC1,0.71%,5.18%,9.57%,2.64%,1.86%,1.31%,1.13%,0.75%,-0.41%,-0.49%,-2.63%,2.79%,-1.48%,0.75%,-0.71%,2.51%,3.96%,9.42%,5.31%,1.11%
